# Assay results from PubChem BioAssay (NCI).
# Compounds without any hit were thinned out: in the full panel of roughly 79,000, 15% have a hit. Activity calls are given as the source filed them. No stated cut-off is given here; in the data, active means growth inhibition above about 70%; inactive means the rest.
# Assay: NCI Yeast Anticancer Drug Screen. Data for the CLN2oe strain (AID 163);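 further: 0% = growth of vehicle-only control cultures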
# Details: S. cerevisiae CLN2oe strain, at 11.0 µM, active compounds read high
# Procedure, shortened: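 Whole-cell yeast growth assay. A strain engineered for altered cell-cycle control received compound, and inhibition relative to vehicle-treated cultures was recorded.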
row,Compound,growth inhibition
1,CC(CN(C)C)C(=O)/C=C/c1ccc(Cl)c(Cl)c1 (stereo not given),10% (inactive)
2,CCCCCCNCCCNc1c2cc(OC)ccc2nc2cccc([N+](=O)[O-])c12,-9% (inactive)
3,NC(=S)N1N=C2c3ccccc3CC[C@H]2[C@@H]1c1ccc(Cl)cc1,18% (inactive)
4,C/C(=N/NC(=S)Nc1ccccc1C)c1ccccn1,-9% (inactive)
5,O=C1/C(=C/c2ccc(Cl)c(Cl)c2)CNC/C1=C\c1ccc(Cl)c(Cl)c1,29% (inactive)
6,CC(C)OP(=O)(OC(C)C)C(=NCCO)NNc1ccc([N+](=O)[O-])cc1,4% (inactive)
7,N#CCC(=O)N/N=C(\c1ccccc1)C(c1ccccc1)C1(O)C(=O)Nc2c(Cl)ccc(Cl)c21 (stereo not given),-2% (inactive)
8,CC(C)(CN1CCCCC1)C(=O)CC(SCCS(=O)(=O)O)c1ccccc1 (stereo not given),8% (inactive)
9,CCCCN(CCCC)c1ccc(N=Nc2ccc(S(=O)(=O)O)cc2)cc1,-8% (inactive)
10,c1ccc2nc3c(nc2c1)sc1ccccc13,28% (inactive)
11,O=C1c2ccccc2-c2ccc(N=Cc3ccccc3)cc21,-13% (inactive)
12,CNC(=S)N/N=C(/C)CCC/C(C)=N/NC(=S)NC,98% (active)
13,Nc1ccc(/C=C/c2ccc3cccnc3c2)cc1,1% (inactive)
14,COc1ccc2c3c1OC(C)C31CC(=O)CCC1CC2 (stereo not given),1% (inactive)
15,CCOC(=O)Nc1ccc(C)c(NC(=O)OCC)c1,23% (inactive)
16,O=C(c1cc(=O)c2ccc(O)cc2o1)c1ccc(Cl)cc1Cl,23% (inactive)
17,CCCNC(=O)OCc1c(COC(=O)NCCC)c(-c2ccc(Cl)c(Cl)c2)n2c1CCC2,-15% (inactive)
18,O=C(Cc1ccccc1)NN1C(=O)C(Cl)C1c1cc(Br)cc(Br)c1O (stereo not given),95% (active)
19,CCOC(=O)C(Cc1c2ccccc2cc2ccccc12)(NC(C)=O)C(=O)OCC,-6% (inactive)
20,O=[N+]([O-])/C=C/c1cc2ccc3ccccc3c2[nH]1,31% (inactive)
21,O=S1(=O)CCC2=CC(C(F)(F)F)=CC(C(F)(F)F)=CN21,40% (inactive)
22,O=C(Cc1ccccc1)NNc1nc(NNC(=O)c2ccncc2)nc(Nc2ccc([N+](=O)[O-])cc2)n1,8% (inactive)
23,CCCCS/C(=C(/C#N)C(N)=O)c1cc2c([nH]1)CCCC2,-18% (inactive)
24,O=C(O)c1ccccc1C(=O)OC1CCc2ccccc2C1 (stereo not given),-11% (inactive)
25,CCOC(=O)/C(=C\c1cccc(C)c1)C(C)=O,55% (inactive)
26,NC(=S)N/N=C1\c2ccccc2CCC1CCC1(O)CCc2ccccc2C1=O (stereo not given),42% (inactive)
27,Cc1cccc2c(Cl)c3cccc(C)c3nc12,-7% (inactive)
28,CC(C)OC(=O)NNc1c(Cl)cc(Cl)cc1Cl,14% (inactive)
29,N#CSCC1COc2ccccc2O1 (stereo not given),-14% (inactive)
30,CC1=NN(C(=O)c2ccccc2O)C(=O)/C1=C/c1ccco1,81% (active)

# Same assay, conditions: S. cerevisiae CLN2oe strain, at 33.0 µM, active compounds read high
row,Compound,growth inhibition
1,CC(CN(C)C)C(=O)/C=C/c1ccc(Cl)c(Cl)c1 (stereo not given),29% (inactive)
2,CCCCCCNCCCNc1c2cc(OC)ccc2nc2cccc([N+](=O)[O-])c12,53% (inactive)
3,NC(=S)N1N=C2c3ccccc3CC[C@H]2[C@@H]1c1ccc(Cl)cc1,42% (inactive)
4,C/C(=N/NC(=S)Nc1ccccc1C)c1ccccn1,-11% (inactive)
5,O=C1/C(=C/c2ccc(Cl)c(Cl)c2)CNC/C1=C\c1ccc(Cl)c(Cl)c1,48% (inactive)
6,CC(C)OP(=O)(OC(C)C)C(=NCCO)NNc1ccc([N+](=O)[O-])cc1,44% (inactive)
7,N#CCC(=O)N/N=C(\c1ccccc1)C(c1ccccc1)C1(O)C(=O)Nc2c(Cl)ccc(Cl)c21 (stereo not given),-8% (inactive)
8,CC(C)(CN1CCCCC1)C(=O)CC(SCCS(=O)(=O)O)c1ccccc1 (stereo not given),15% (inactive)
9,CCCCN(CCCC)c1ccc(N=Nc2ccc(S(=O)(=O)O)cc2)cc1,97% (active)
10,c1ccc2nc3c(nc2c1)sc1ccccc13,37% (inactive)
11,O=C1c2ccccc2-c2ccc(N=Cc3ccccc3)cc21,-8% (inactive)
12,CNC(=S)N/N=C(/C)CCC/C(C)=N/NC(=S)NC,98% (active)
13,Nc1ccc(/C=C/c2ccc3cccnc3c2)cc1,-4% (inactive)
14,COc1ccc2c3c1OC(C)C31CC(=O)CCC1CC2 (stereo not given),-1% (inactive)
15,CCOC(=O)Nc1ccc(C)c(NC(=O)OCC)c1,23% (inactive)
16,O=C(c1cc(=O)c2ccc(O)cc2o1)c1ccc(Cl)cc1Cl,94% (active)
17,CCCNC(=O)OCc1c(COC(=O)NCCC)c(-c2ccc(Cl)c(Cl)c2)n2c1CCC2,4% (inactive)
18,O=C(Cc1ccccc1)NN1C(=O)C(Cl)C1c1cc(Br)cc(Br)c1O (stereo not given),94% (active)
19,CCOC(=O)C(Cc1c2ccccc2cc2ccccc12)(NC(C)=O)C(=O)OCC,0% (inactive)
20,O=[N+]([O-])/C=C/c1cc2ccc3ccccc3c2[nH]1,63% (inactive)
21,O=S1(=O)CCC2=CC(C(F)(F)F)=CC(C(F)(F)F)=CN21,68% (inactive)
22,O=C(Cc1ccccc1)NNc1nc(NNC(=O)c2ccncc2)nc(Nc2ccc([N+](=O)[O-])cc2)n1,11% (inactive)
23,CCCCS/C(=C(/C#N)C(N)=O)c1cc2c([nH]1)CCCC2,-32% (inactive)
24,O=C(O)c1ccccc1C(=O)OC1CCc2ccccc2C1 (stereo not given),39% (inactive)
25,CCOC(=O)/C(=C\c1cccc(C)c1)C(C)=O,92% (active)
26,NC(=S)N/N=C1\c2ccccc2CCC1CCC1(O)CCc2ccccc2C1=O (stereo not given),64% (inactive)
27,Cc1cccc2c(Cl)c3cccc(C)c3nc12,-7% (inactive)
28,CC(C)OC(=O)NNc1c(Cl)cc(Cl)cc1Cl,19% (inactive)
29,N#CSCC1COc2ccccc2O1 (stereo not given),70% (active)
30,CC1=NN(C(=O)c2ccccc2O)C(=O)/C1=C/c1ccco1,91% (active)
